TDP1 cell noCPT: qHTS for Inhibitors of human tyrosyl-DNA phosphodiesterase 1 (TDP1): qHTS in cells in absence of CPT. DT40 Tdp1-/- hTDP1 cells, no CPT, ATP luminescence, 48 h. Potency, µM (doses to about 46.2 µM), for the others: top-dose activity change, negative = growth inhibition, hits mostly inhibitors. hit rate 15% among 420,000. AID 686978, 2013; also: % is scaled to controls: 0 for no effect and ±100 for the full control effect; nearly all actives have a fitted effect of over 55% in size
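Growth of hTDP1-complemented DT40 Tdp1-knockout cells is measured by ATP luminescence after at least 48 hr compound exposure at 37 °C, with DMSO substituting for the 20 nM CPT used in the parallel screen.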
ATXN2 expr inh: Primary qHTS for Inhibitors of ATXN expression; HEK-293 ATXN2-luciferase reporter, luminescence, 24 h; Potency, µM (doses to about 57 µM), for the others: at the highest dose activity change, negative = inhibition, most hits filed as inhibitors; hit rate 0.72% among 360,000; AID 1745845, 2022; also: % is scaled to controls: 0 for no effect and ±100 for the full control effect; nearly all actives have a fitted effect of over 55% in size
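qHTS (up to 57 uM final) was run with 24 h compound exposure of reporter cells at 37 °C. Each well was multiplexed: SteadyGlo luminescence measured ATXN2-luciferase expression after a fluorogenic Gly-Phe-AFC viability readout (25 uM final).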
HepG2 tox: qHTS for Inhibitors of TGF-b: Cytotox Counterscreen; HepG2 CAGA-GFP viability, ATP luminescence, 18 h; Potency, µM (doses to about 46.1 µM), for inactives: at the top dose activity change, negative = cytotoxicity, most hits filed as cytotoxic; hit rate 0.76% among 410,000
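CellTiter-Glo luminescence gave cytotoxicity after 18 hours at 37 degrees C. The cells were HepG2 CAGA-GFP in 1% FBS DMEM, stimulated with 500 pg/mL TGF-beta after compound addition. %Activity was normalised to no-cell wells (complete cell-killing) and DMSO (no toxicity), and curves were fitted and classified.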
DT40 TDP1 CPT: qHTS for Inhibitors of human tyrosyl-DNA phosphodiesterase 1 (TDP1): qHTS in cells in presence of CPT; Potency, µM (doses to about 46.2 µM), for the others: top-dose activity change, negative = growth inhibition, most hits filed as inhibitors; chicken DT40 Tdp1-/-;hTDP1 cells + 20 nM CPT, ATP luminescence, 48 h; hit rate 12% among 420,000; AID 686979, 2013; also: % is scaled to controls: 0 for no effect and ±100 for the full control effect; nearly all actives have a fitted effect of over 55% in size
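Cell growth measured by CellTiter-Glo luminescence after a minimum 48 h, 37 C compound exposure with 20 nM CPT in Tdp1-knockout DT40 cells stably expressing hTDP1, seeded 400/well; qHTS titration format.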
S2 tox: Viability Counterscreen for Primary qHTS for Inhibitors of ATXN expression; S2 cells (HEK-293 line with an ATXN2-luciferase reporter) viability, CellTiter-Fluor protease fluorescence, 24 h; Potency, µM (top dose mostly 56.7 µM), usual class: cytotoxic; hit rate 0.49% among 400,000; AID 651635, 2014; also: nearly all actives have a fitted effect of over 40% in size
TGFb inhibitor: qHTS for Inhibitors of TGF-b; HepG2 CAGA-GFP TGF-b/SMAD3 reporter, GFP fluorescence, 18 h; TGF-beta stimulated, 500 pg/mL final; Potency, µM (doses to about 46.1 µM), for the others: at the highest dose activity, negative = inhibition, hits mostly inhibitors; hit rate 1.2% among 410,000; AID 588855, 2011; also: % is scaled to controls: 0 for no effect and ±100 for the full control effect; nearly all actives have a fitted effect of over 65% in size
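TGF-beta reporter screen: HEPG2 CAGA-GFP, 1% FBS, 500 pg/mL TGF-beta final, 18 h; per-cell GFP summed per well; curves fitted and categorized by class.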
* marks the source's active call; other numbers are inactive results; i = inactive; u = inconclusive; x = no result given. In the library only some 17% were active in any assay of this set; here they are far more common. Calls follow the shape of the dose curve; as a rule, active = well fitted curve in the direction sought with a large enough effect; inconclusive = small, poorly fitted or top-dose-only effect, or another doubt; inactive = no such curve, though single readings can be large; an effect the other way counts as inactive or inconclusive. Potency is read from the fitted curve at half-maximal effect.

SMILES	TDP1 cell noCPT	ATXN2 expr inh	HepG2 tox	DT40 TDP1 CPT	S2 tox	TGFb inhibitor
Cc1ccc(Cc2c(-c3ccc(Cl)cc3)nc3c(Cl)cc(C(F)(F)F)cn23)cc1	18.4µM*	5.3%	-64.2%	u	i	u
CCOc1cc(Br)c(CC(=O)NC2CCCCCC2)cc1OCC	20.6µM*	-22.6%	-5.7%	u	i	-12.0%
CC(C)C[C@H]1CN=C(Nc2ccccc2)N1CC(C)C	-23.8%	-5.7%	-14.1%	-26.0%	i	6.3%
CC(C)C[C@H]1CN([C@@H](CC(C)C)CN2CCC[C@@H]2CN2C(=S)NC[C@@H]2Cc2ccc(O)cc2)C(=S)N1CC1CCCCC1	16.4µM*	0.0%	-55.3%	u	31.6µM*	u
CCOC(=O)N1CCC(Nc2ncnc3c2cnn3-c2ccc(C)cc2C)CC1	8.2µM*	u	-35.5%	10.3µM*	i	u
Cc1occc1C(=O)N1CCCC(N2CCN(c3cccc(C(F)(F)F)c3)CC2)C1 (stereo not given)	13µM*	-18.3%	-32.0%	20.6µM*	i	u
Cc1ccc(NC(=O)CC2OC(=O)c3ccccc32)cc1S(=O)(=O)N1CCCCCC1 (stereo not given)	u	-2.9%	-4.2%	u	u	-17.1%
CCC(=O)Nc1ccc2c(c1)nc1n2CCN(CCOC)C1	-22.2%	x	2.2%	-6.6%	u	6.6%
COC(=O)C1=C(C(=O)OC)[C@@H]2N(Cc3ccccc3)c3ccccc3[C@@]23C[C@@H](C(=O)OC)N(C(=O)NC(C)(C)C)C3=N1	-18.9%	8.2%	13.7%	u	i	u
CCN(c1ccccc1)S(=O)(=O)c1ccc(OC)c(NC(=O)Cc2ccccc2OC)c1	23.1µM*	4.4%	1.7%	23.1µM*	i	13.2%
Cc1cccc(-c2noc(CN(C(=O)c3ccccc3Cl)C(C)C)n2)c1	u	x	-18.5%	u	x	-31.3%
O=C1C(=Cc2ccccc2O)SC(=S)N1CCCN1CCOCC1	9.2µM*	x	-13.3%	u	u	-16.1%
CC(C)C(=O)NC(=S)/C=C1/N(C)c2ccccc2C1(C)C	8.2µM*	-12.4%	-27.2%	18.4µM*	u	u
COc1cccc2cc(C(=O)N(C)C3CCN(C)CC3)c(=O)oc12	-15.4%	2.3%	3.9%	3.7%	i	25.4%
Cc1ccc(CN2CCC(C(=O)Nc3ccc(Oc4cccnc4)cc3)CC2)cc1	16.4µM*	-22.4%	-43.6%	18.4µM*	i	-4.6%
COc1ccc(NC(=O)Nc2ccc3c(c2)CCC3)cc1	-2.9%	3.9%	0.6%	-26.4%	i	-1.1%
CN(C)c1ccc(N/C=C/C(=O)c2ccccc2)cc1	11.2µM*	u	-21.2%	11.2µM*	i	11.5%
C=CCSC(=C(C#N)C#N)c1cc2c([nH]1)CCCC2	11.6µM*	-30.1%	-96.8%	10.3µM*	i	u
O=C(NCc1ccccn1)c1cc(-c2ccccc2)nc2ccccc12	-2.9%	2.2%	9.1%	4.6%	i	-1.7%
CCOc1cc(Br)c(C2C(C(=O)OC)=C(C)NC3=C2C(=O)c2ccccc23)cc1OCC (stereo not given)	23.1µM*	-7.5%	-24.7%	4.61µM*	i	-14.1%
CN(C)CCNC(=O)c1cccc(-c2cnc3c(NC=O)cc(-c4cccc(F)c4)cn23)c1	u	u	12.6µM*	u	x	20µM*
CN(C)c1ncc2ncc(=O)n(C3CC3)c2n1	-30.0%	x	x	u	x	x
Cc1cc(C)nc(Sc2nc(Nc3ccccc3)nc(Sc3nc(C)cc(C)n3)n2)n1	29.1µM*	13.5%	15.7%	-25.5%	i	6.3%
COc1ccc(Nc2nc(N)c3ccccc3n2)c(OC)c1	-34.4%	26.3%	-13.8%	12.1%	i	-1.6%
